Results as given in PubChem BioAssay (NCATS).
Records with an inconclusive call do not appear. Unmarked numbers belong to inactive results. The call rests on the fitted dose curve; in most records, active means well fitted activation curve with a large enough effect; inconclusive means small, poorly fitted or top-dose-only effect, or another doubt; inactive means no such curve, though single readings can be large or run the other way.

Biological target: Rap guanine nucleotide exchange factor 3 (Homo sapiens) (UniProt O95398)
Experiment: Counterscreen qHTS for agonist of cAMP-regulated guanine nucleotide exchange factor 3 (EPAC1) (AID 1645889); further: % of control where 0% means no effect; nearly all actives have a fitted effect of over 40% in size
Conditions: EPAC1 Rap1B-BODIPY-GDP exchange, fluorescence; series mostly up to 154 µM; activation: at the top concentration
Procedure, shortened: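 Rap1B–BODIPY-GDP (250 nM) with 50 uM GDP; compounds pin-transferred to 9.74 nM–152 uM final (activator) or from 7.32 nM upwards (inhibitor). Fluorescence Ex/Em 480/540 nm read at 5 and 30 min, then after adding cAMP or buffer, at room temperature.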

Structure (SMILES) | activation
COc1cc(/C=C2\SC(=Nc3ccc(Cl)c(C(=O)O)c3)NC2=O)c(Br)c(Br)c1O | 0.17% [at 30.8 µM]
COc1ccc(N=C2NC(=O)S/C2=C\c2ccc(N(C)C)cc2)cc1 | -8%
Cc1ccc(N(C(=O)c2ccccc2Cl)C2=NC(C)CS2)c(C)c1 (stereo unspecified) | 26.9% [at 30.8 µM]
O=C(O)c1ccccc1N=N/C(=N/Nc1cc(S(=O)(=O)O)ccc1O)c1ccccc1 | -1.6% [at 30.8 µM]
COc1ccc(C2=CC(=O)OC3(CCCCC3)O2)cc1 | 7.07% [at 30.8 µM]
CCOc1ccc(C(=O)Nc2c(C(=O)Nc3ccccc3F)oc3ccccc23)cc1OCC | 12.5%
